Measurements from the supplement of paper PMC7366291.
Counter-ions that a name gives are not always drawn. ± gives the standard deviation or the standard deviation of the averaged measurements.

What was measured:
Conditions in all cases: 25 µM; exposure: 24-48 hpf
[1] = test system: Danio rerio Tg(wt1b:EGFP) embryo, pronephros; assay: glomerular separation, fold change vs DMSO control; higher = glomeruli further apart (abnormal)
Method in brief: (§1)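 Dechorionated Tg(wt1b:EGFP) zebrafish embryos were kept from 24 to 48 hpf at 28.5°C in HEPES-buffered E3 containing 0.003% PTU, 0.5% DMSO and 25 μM compound. The pronephroi were then imaged from the dorsal side in agarose-filled 96-well plates at 470 nm with 10 z-slices, and 16 reference points were placed by hand on maximum projections in Fiji so that a macro could calculate distances and angles. Values lying more than 2 SD from the mean of a feature were discarded. Every feature is given as a fold change against the mean of DMSO-treated embryos from the same day.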

[2] = test system: Danio rerio Tg(wt1b:EGFP) embryo, pronephros; assay: glomerular width (mean of left and right), fold change vs DMSO control; higher = wider glomerulus
Method in brief: as §1

[3] = test system: Danio rerio Tg(wt1b:EGFP) embryo, pronephros; assay: fraction of imaged embryos annotated as normal kidney; higher = less nephrotoxic; extreme values may be limits of the assay
Method in brief: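 The read-out is the proportion of embryos in each treatment manually annotated as normal-kidney. Exposure ran from 24 to 48 hpf at 28.5°C in 12-well plates, using dechorionated Tg(wt1b:EGFP) zebrafish embryos in 5 mM HEPES-buffered E3 with 0.003% PTU, 0.5% DMSO and 25 μM compound. For imaging, larvae were anaesthetised with tricaine, positioned dorsally in agarose-filled 96-well plates and captured by widefield fluorescence (470 nm, 10 z-slices), with scoring done on maximum projections.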

[4] = test system: Danio rerio Tg(wt1b:EGFP) embryo, pronephros; assay: pronephric angle neck segment to proximal convoluted tubule (mean of left and right), fold change vs DMSO control; higher = larger pronephric angle
Method in brief: as §1

Structure (SMILES)	glomerular separation [1]	glomerular width [2]	fraction of imaged embryos annotated as normal kidney [3]	pronephric angle neck segment [4]
CC(Cc1ccccc1)NCCC(c1ccccc1)c1ccccc1 (stereo not given) [Prenylamine lactate]	1.05 ± 0.22	1.07 ± 0.071	0.727	0.953 ± 0.032
CCC(=O)O[C@@](Cc1ccccc1)(c1ccccc1)[C@@H](C)CN(C)C [Levopropoxyphene napsylate]	1.29 ± 0.53	1.05 ± 0.037	0.909	0.996 ± 0.044
O=c1[nH]c2ccccc2n1CCCN1CCC(n2c(=O)[nH]c3cc(Cl)ccc32)CC1 [Domperidone]	0.857 ± 0.34	1.03 ± 0.08	0.818	0.963 ± 0.041
C[C@]12N[C@H](Cc3ccccc31)c1ccccc12 [Dizocilpine maleate]	0.888 ± 0.31	1.03 ± 0.077	0.917	0.978 ± 0.071
CC(C)(N)Cc1ccccc1 [Phentermine hydrochloride]	0.886 ± 0.21	0.981 ± 0.035	0.917	0.979 ± 0.031
C(#CCN1CCCC1)CN1CCCC1 [Tremorine dihydrochloride]	1.25 ± 0.52	0.9472 ± 0.008	0.75	1.03 ± 0.015
COc1ccc(CCN)cc1OC [Homoveratrylamine]	1.13 ± 0.38	0.994 ± 0.012	0.75	0.972 ± 0.021
CC(C)C[C@H]1C(=O)N2CCC[C@H]2[C@]2(O)O[C@](NC(=O)[C@@H]3C=C4c5cccc6[nH]c(Br)c(c56)C[C@H]4N(C)C3)(C(C)C)C(=O)N12 [Bromocryptine mesylate]	1.01 ± 0.34	1.12 ± 0.012	0.833	0.985 ± 0.022
COc1cccc(C2(O)CCCCC2CN(C)C)c1 (stereo not given) [Tramadol hydrochloride]	0.728 ± 0.23	0.989 ± 0.021	0.833	0.9988 ± 0.0034
C[C@]12CC[C@H](O)C[C@@H]1CC[C@@H]1[C@@H]2CC[C@]2(C)C(=O)CC[C@@H]12 [Epiandrosterone]	1.72 ± 0.71	0.905 ± 0.061	0.417	1.04 ± 0.022
